Source: PubChem BioAssay
Rows were chosen to be rich in hits. Some 1.6% of all compounds tested hit in one or more screens of this group.
PME-1 inh: blocks human protein phosphatase methylesterase 1. inhibition, % at 5.9 µM. Q9Y570. recombinant PME-1, FP-Rh probe fluorescence polarization. 320,000 tested, 0.53% active;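 active = inhibition above the campaign mean of all compounds plus 3 SD, cut at about 26% in these data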;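 note: competitive labeling of PME-1 active site by serine hydrolase directed probe; 0% = PME-1 with DMSO and 100% = wells lacking PME-1 enzyme; inhibitors block probe labeling so polarization falls and inhibition rises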
Target sequence (Q9Y570 whole entry, looked up): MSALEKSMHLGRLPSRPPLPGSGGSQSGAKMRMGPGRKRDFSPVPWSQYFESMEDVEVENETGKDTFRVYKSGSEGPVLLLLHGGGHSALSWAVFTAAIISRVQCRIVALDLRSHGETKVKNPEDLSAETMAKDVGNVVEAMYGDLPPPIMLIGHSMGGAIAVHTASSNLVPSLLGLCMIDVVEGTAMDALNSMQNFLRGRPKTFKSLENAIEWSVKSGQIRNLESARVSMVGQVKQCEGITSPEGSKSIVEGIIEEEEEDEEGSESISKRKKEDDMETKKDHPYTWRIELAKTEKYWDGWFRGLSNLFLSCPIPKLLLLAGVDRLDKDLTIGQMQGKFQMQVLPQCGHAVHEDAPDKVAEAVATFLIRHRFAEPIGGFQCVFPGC
MEX-5 binding: C. elegans MEX-5 TCR-2 RNA binding activity; Q9XUB2; MEX-5/FITC-TCR2 RNA binding, fluorescence polarization; active compounds read low; activity score (negative = inhibition of binding), % at 10 µM; 300,000 tested, 0.38% active; AID 1832;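 active = inhibition past about -25% in most replicates, and total fluorescence under double the plate's negative control median, limit read from the data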;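 note: 0% = DMSO and -100% = 5 µM competing unlabeled TCR2 RNA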
PREPL inh: inhibits the human prolyl oligopeptidase-like enzyme; inhibition, % at 5.96 µM; AID 2751; recombinant PREPL, fluorescence polarization activity-based probe; Q4J6C6; 320,000 tested, 0.68% active; in the data active = inhibition above about 43%;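 note: 0% = enzyme with DMSO and 100% = wells lacking enzyme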
LYPLA1 counter: counter-screen for PME1 inhibitors: inhibitors of human LYPLA1 | recombinant LYPLA1, FP-Rh probe fluorescence polarization | inhibition, % at 5.9 µM | 320,000 tested, 0.16% active;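 active = inhibition above the mean of all tested compounds plus 3 SD, set per campaign, cut at about 14% in these data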;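 note: inhibitors block serine hydrolase probe labeling of LYPLA1 so polarization falls; 0% = enzyme with DMSO and 100% = wells lacking LYPLA1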
Fam108B counter: counter-screen for RBBP9 inhibitors: inhibitors of mouse Fam108B | 300,000 tested, 0.33% active | recombinant Fam108B, FP-Rh probe fluorescence polarization | AID 1947 | inhibition, % at 9.51 µM;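 active = inhibition above the screen mean inhibition plus 3 SD, computed separately per campaign, cut at about 18% in these data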;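 note: inhibitors lower polarization as less probe binds the enzyme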
LYPLA2 counter: LYPLA2 (human) inhibition in PME1 counter-screen; O95372; recombinant LYPLA2, FP-Rh probe fluorescence polarization; inhibition, % at 5.9 µM; 320,000 tested, 0.38% active; AID 2177;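 active = inhibition above the screen-wide mean plus 3 SD, limit set per campaign, cut at about 26% in these data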;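 note: 0% = LYPLA2 with DMSO and 100% = wells lacking LYPLA2 enzyme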
Target sequence (O95372 whole entry, looked up): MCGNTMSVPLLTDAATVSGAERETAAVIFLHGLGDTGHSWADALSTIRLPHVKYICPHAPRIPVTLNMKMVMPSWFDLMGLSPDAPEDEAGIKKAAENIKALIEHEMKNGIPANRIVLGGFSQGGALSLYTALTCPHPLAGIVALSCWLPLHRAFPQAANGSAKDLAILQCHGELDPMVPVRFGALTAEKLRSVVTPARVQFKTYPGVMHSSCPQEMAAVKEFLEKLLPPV
LYPLA2 conf: counter-screen for PME1 inhibitors: confirmation of human LYPLA2 inhibitors; shares compounds with LYPLA2 counter; recombinant LYPLA2, FP-Rh probe fluorescence polarization; inhibition, % at 5.9 µM; 1,100 tested, 72% active; AID 2232;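 active = mean inhibition across replicates above the hit cutoff set in the primary screen, cut at about 26% in these data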;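 note: blocked labeling of the enzyme by serine hydrolase FP-Rh probe lowers polarization; 0% = enzyme with DMSO and 100% = wells lacking LYPLA2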
LYPLA2 gel ABPP: blocks human acyl-protein thioesterase 2 in gel ABPP; 150 tested, 30% active; AID 652029; rhLYPLA2 in mouse brain proteome, gel ABPP FP-Rh; inhibition, % at 20 µM; shares compounds with LYPLA2 counter;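 active = inhibition of LYPLA2 enzyme probe labeling above about 50%, limit read from the data; inactive = inhibition below that limit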;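 note: loss of FP-Rh probe labeling of the LYPLA2 gel band measured as band density; 0% = DMSO only control band and 100% = blank gel background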
Starred values were filed as active, the others as inactive; · = no result shown.

SMILES	PME-1 inh	MEX-5 binding	PREPL inh	LYPLA1 counter	Fam108B counter	LYPLA2 counter	LYPLA2 conf	others
O=C(Nc1ccc(N2CCN(C(=O)c3ccc(Cl)cc3)CC2)cc1)c1cccs1	5	-2	10	-1	0	29*	27*
COCCNC(=O)c1sc2ncn(CC(=O)Nc3ccc(C)c(Cl)c3)c(=O)c2c1C	5	0	-1	2	4	50*	47*
O=C(c1ccc(Br)o1)N1CCN(C/C=C/c2ccccc2)CC1	-6	-1	-14	4	1	5	·
Cc1ccc(NC(=O)CCC(=O)OCC(=O)c2ccc(Oc3ccc([N+](=O)[O-])cc3)cc2)cc1C	4	2	-1	2	3	36*	19
Cc1cc(=O)oc(C)c1C(=O)NCCc1ccccc1	-2	-2	-3	-4	5	-3	·
COc1ccc(OC)c(CNC(=O)CCCc2cn(C)c3ccccc23)c1	1	-2	1	2	-2	3	·
CCc1ccc(S(=O)(=O)Nc2ccc(O)c3c(=O)cc(-c4ccccc4Cl)oc23)cc1	-10	0	-67	-19	-11	-29	·
N#Cc1c(NC(=O)c2cc([N+](=O)[O-])ccc2N2CCOCC2)sc2c1CCCC2	-2	-2	9	1	0	2	·
Clc1ccc(COc2ccccn2)cc1Cl	-3	·	-6	3	3	5	·
COc1ccc(C(=O)NC(=S)Nc2ccc(Cc3ccncc3)cc2)cc1	1	1	-9	-1	-4	32*	35*
O=C(CCCN1C(=O)C2CC=CCC2C1=O)Nc1cccc(F)c1 (stereo not drawn)	-2	-3	-1	-3	5	2	·
O=C(NCc1ccco1)c1ccc2c(c1)C(=O)N(Cc1ccccc1)C2=O	7	2	18	0	6	4	·
CCc1ccc(C(=O)Cn2cnc3cc([N+](=O)[O-])ccc3c2=O)cc1	-1	0	35	-1	3	46*	37*
COCC(=O)NCc1ccc2c(c1)cc(C)n2C	7	-1	4	3	0	-6	·
CCc1ccc(C(=O)COC(=O)c2cc([N+](=O)[O-])ccc2NCCO)cc1	7	0	14	-3	-1	27*	20
O=C(NC(=S)Nc1ccc(Cl)c(C(=O)O)c1)c1cccc(COc2ccccc2)c1	-8	-4	8	7	-4	37*	38*
O=C(C(=O)N1CCN(Cc2ccc3c(c2)OCO3)CC1)c1c[nH]c2ccccc12	9	-4	10	1	-5	-5	·
COc1ccc(CCNc2oc(-c3ccc(OC)c(OC)c3)nc2P(=O)(OC)OC)cc1OC	4	-1	0	1	3	28*	-5
CCOCCOC(=O)c1ccc(NC(=O)c2cc(OC)c(OC)c(OC)c2Br)cc1	0	1	8	-3	1	1	·
Cc1c(NC(=S)NC(=O)c2ccc(COc3ccccc3)cc2)cccc1C(=O)O	3	0	13	7	3	30*	25
COc1cccc(C(=O)NCC(=O)N/N=C/c2cccnc2)c1	-10	3	1	2	-1	2	·
O=C(CN1CCN(c2ccccc2)CC1)Nc1ccc(-n2cnnn2)cc1	-3	2	0	1	-3	4	·
Cc1cccc(NC(=O)C2CCN(C(=O)c3ccccc3C)CC2)n1	4	·	12	3	·	5	·
O=C(c1ccc(Br)s1)N1CCN(C/C=C/c2ccccc2)CC1	2	-3	13	10	1	36*	34*
CCCCCC1CC(CC(=O)O)C(=O)O1 (stereo not drawn)	0	1	12	0	-1	1	·
SMILES	PME-1 inh	MEX-5 binding	PREPL inh	LYPLA1 counter	Fam108B counter	LYPLA2 counter	LYPLA2 conf	others
CCOC(=O)CNC(=O)Cn1c(C)cc2ccccc2c1=O	2	2	-1	0	-4	1	·
O=S(=O)(Nc1c(S(=O)(=O)c2ccccc2)c2nc3ccccc3nc2n1C1CCCCC1)c1ccccc1	-10	0	-9	-2	3	2	·
C=CCn1c(SCc2ccc(C(=O)O)cc2)nc2sc(C)c(C)c2c1=O	-3	0	-2	-1	-1	43*	37*
Cc1ccc(Oc2coc3cc(OC(=O)c4cccs4)ccc3c2=O)cc1	-6	2	39	2	-5	48*	44*
CCN1CCN(C(=O)c2ccc3c(c2)S(=O)(=O)c2ccccc2C3=O)CC1	2	0	-8	6	5	40*	44*
CCOC(=O)N1CCC(NC(=O)c2cc3cc4cc(OC)ccc4nc3o2)CC1	-6	3	1	9	2	35*	31*
COc1cccc(-c2ccc(C#N)c(=O)[nH]2)c1	9	-8	-4	-1	3	2	·
O=C(c1ccc(Cn2c(=O)[nH]c3ccccc3c2=O)cc1)N1CCN(c2ccccc2)CC1	-4	2	-74	8	-2	35*	28*
NS(=O)(=O)c1ccc(N/N=C/c2ccc(C(=O)O)cc2)c([N+](=O)[O-])c1	-2	-2	-4	3	2	10	·
O=[N+]([O-])c1ccc(Oc2cccc3cccnc23)c(Cl)c1	4	1	18	-4	1	28*	16
CC(=C/c1ccc(C(C)C)cc1)/C=N/NC(=O)Cn1nnnc1N	-6	-2	7	1	-1	40*	40*
COc1ccc(CCNC2CC(=O)N(CCc3ccc(OC)c(OC)c3)C2=O)cc1OC (stereo not drawn)	·	0	·	·	·	·	·
O=C(Cn1cnc2ccccc2c1=O)c1ccc(Br)cc1	3	0	9	-6	1	29*	42*
O=C(N/N=C/c1ccc(-c2cccc([N+](=O)[O-])c2)o1)c1ccccc1O	-5	3	9	-3	1	-4	·
O=C(O)C(Cc1ccccc1)N1C(=O)/C(=C/C=C/c2ccco2)SC1=S (stereo not drawn)	·	0	·	·	·	·	·
O=C1c2cccc3cccc(c23)C(=O)N1CC1CCN(CC(O)COc2ccc3ccccc3c2)CC1 (stereo not drawn)	-5	0	-22	3	-7	47*	38*
COc1ccc(/C=C(\C#N)C(=O)Nc2cccc3ncccc23)cc1OC	-3	-5	3	-6	4	-11	·
CCOC(=O)c1sc2nc(CC(=O)OC)nc(NCCN3CCOCC3)c2c1C	·	0	·	·	·	·	·
